Reference: PubChem BioAssay (NCATS)
Results filed as inconclusive are left out. The source made the active and inactive calls. Calls come from the whole dose curve; as a rule, active = well fitted cell-killing curve with a large enough effect; inconclusive = small, poorly fitted or top-dose-only effect; inactive = flat fitted curve, though single readings scatter.

assay: Cell Viability - LYMP2-019 (AID 973); details: LYMP2-019 lymphoblastoid cell line viability; series mostly up to 92.2 µM; activity change, negative = cytotoxicity: at the top concentration;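 note: cells exposed to compound for 24 h at 37 °C; nearly all actives have a fitted effect of over 55% in size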;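 for activity change, negative = cytotoxicity: 0% = DMSO alone and full effect = 92 µM tetraoctylammonium bromide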
Text: NIH Chemical Genomics Center [NCGC]
NIH Molecular Libraries Screening Centers Network [MLSCN]
National Institutes of Environmental Health Sciences [NIEHS]
National Toxicology Program [NTP]
We have developed a 1536-well cell-based assay for quantitative high throughput screening (qHTS) against a number of cell lines to determine in vitro cytotoxicity of small molecules. This particular assay uses a human lymphoblastoid cell line (LYMP2-019) purchased from Coriell Institute for Medical Research.
NCGC Assay Protocol Summary:
The CellTiter-Glo luminescent cell viability assay (Promega) is a homogeneous method to measure the number of viable cells in culture. The end point readout of this assay is based on quantitation of intracellular ATP, an indicator of metabolic activity, using the luciferase reaction. Luciferase catalyzes the oxidation of beetle Luciferin to oxyluciferin and light in the presence of ATP. The luminescent signal is proportional to amount of ATP present.
Using the CellTiter-Glo luminescent cell viability assay, the amount of cellular ATP was measured in the lymphoblastoid cell line with complete culture medium following compound treatment for 24 hours. The assay was performed in opaque white Kalypsys 1536-well plates. In the screen, tetraoctylammonium bromide was used as positive control. Library compounds were measured for their ability to cause acute toxicity in the cell line, as reflected by a decrease in intracellular ATP levels, in a concentration-dependent manner. […] AC50 values were determined from concentration-response data modeled with the standard Hill equation.
qHTS protocol for CellTiter Glo lymphoblastoid cellular assay
[Step] [Parameter] [Value] [Description]
1. Reagent; 5 uL; 2500 lymphoblastoid cells/well
2. Time; 5 hr; 37 C incubation
4. Controls; 23 nL; Tetraoctylammonium bromide 6.4pM to 92 uM
5. Time; 24 hr; 37 C incubation
6. Reagent; 5 uL; CellTiter Glo reagent
7. Time; 30 min; Room Temperature
8. Detection; Luminescence; Viewlux plate reader
Keywords: cell viability, cytotoxicity, lymphoblastoid cell line, luminescence, NTPHTS, NTPHTS_NCGC, NIEHS, DSSTox, MLSMR, MLSCN, NIH Roadmap, qHTS, NCGC
Potency is the fitted concentration of half-maximal effect.

| SMILES | activity change, negative = cytotoxicity | Potency |
| --- | --- | --- |
| Nc1ccc(Cl)c(Cl)c1 | -17.5% (inactive) |  |
| CCC#N | 1.22% (inactive) |  |
| CC(Cl)(Cl)Cl | -4.45% (inactive) |  |
| Nn1cnnc1 | -5.23% (inactive) |  |
| CCCCCCCCCCCCCl | -3.62% (inactive) |  |
| CC(C)(COCC1CO1)COCC1CO1 (stereo not given) | -11.6% (inactive) |  |
| CCN(CC)N=O | 3.88% (inactive) |  |
| C=CCCC#N | -4% (inactive) |  |
| C=COC(C)=O | -7.55% (inactive) |  |
| O=[N+]([O-])c1cc(Cl)c(Cl)c(Cl)c1 | -12.5% (inactive) |  |
| Cc1cc(-c2ccc(N)c(C)c2)ccc1N | 0.889% (inactive) |  |
| CCOC(=O)CC(SP(=O)(OC)OC)C(=O)OCC (stereo not given) | -0.483% (inactive) |  |
| O=C(O)C(Cl)Br (stereo not given) | -14.1% (inactive) |  |
| Nc1ccc([N+](=O)[O-])cc1N | -17.9% (inactive) |  |
| Clc1ccc(Cl)c(Cl)c1 | -7.53% (inactive) |  |
| Nc1ccc(-c2ccc(N)cc2)cc1 | -5.9% (inactive) |  |
| CN(C)c1ccccc1 | -3% (inactive) |  |
| NNC(N)=S | 1.53% (inactive) |  |
| CCNCC | -0.692% (inactive) |  |
| Cc1cc(-c2cc(C)c(N)c(C)c2)cc(C)c1N | -3.86% (inactive) |  |

| SMILES | activity change, negative = cytotoxicity | Potency |
| --- | --- | --- |
| BrC(Br)Br | 7.07% (inactive) |  |
| CNC(=O)O/N=C/C(C)(C)S(C)=O (stereo not given) | -13.6% (inactive) |  |
| CC(C)(C)C(O)(CCc1ccc(Cl)cc1)Cn1cncn1 (stereo not given) | -17.5% (inactive) |  |
| Nc1cccc(Cl)c1 | -3.96% (inactive) |  |
| CCCCC(=O)Cl | -17% (inactive) |  |
| Cc1cnc[nH]1 | -2.42% (inactive) |  |
| CN(C)C(=O)Cl | -11.9% (inactive) |  |
| O=[N+]([O-])c1ccccc1-c1ccccc1 | -11.5% (inactive) |  |
| N#C/C=C/C#N |  | 31.6 µM (active) |
| C=C(C)CCl | -0.636% (inactive) |  |
| Nc1ccc(-c2ccccc2)cc1 | -13.2% (inactive) |  |
| COC(C)(C)C | -6.86% (inactive) |  |
| OCCBr | -16.9% (inactive) |  |
| CCOP(=S)(OCC)Oc1nc(Cl)c(Cl)cc1Cl | -4.16% (inactive) |  |
| Cc1ccc(N)cc1C | -0.0435% (inactive) |  |
| Cc1cc(N=Nc2ccccc2C)ccc1N | -25.8% (inactive) |  |
| CC12CC1(C)C(=O)N(c1cc(Cl)cc(Cl)c1)C2=O (stereo not given) | -17.5% (inactive) |  |
| Cc1ccccc1[N+](=O)[O-] | -9.47% (inactive) |  |
| ClC(Cl)Br | 6.31% (inactive) |  |
| Clc1cccc(Cl)c1Cl | -2.51% (inactive) |  |
